Shown are actives, neighbours in structure and some others; about 2.7% of the full set was active somewhere.
Neddyl block: inhibitors of cullin neddylation, primary screen, biochemical, TR-FRET, uHTS, NAE and Ubc12; NEDD8-conjugating enzyme Ubc12 (Homo sapiens) + NEDD8-activating enzyme E1 regulatory …; calls only at 25 µM; 0.58% of 360,000 active; in the data active means inhibition above about 36%
Target sequence (P61081 whole entry, looked up): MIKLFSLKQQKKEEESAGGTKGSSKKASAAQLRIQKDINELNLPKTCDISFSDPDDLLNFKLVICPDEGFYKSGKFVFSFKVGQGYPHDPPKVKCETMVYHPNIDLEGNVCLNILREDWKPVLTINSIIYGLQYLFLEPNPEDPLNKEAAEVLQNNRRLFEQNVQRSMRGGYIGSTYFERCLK
Target sequence (Q13564 whole entry, looked up): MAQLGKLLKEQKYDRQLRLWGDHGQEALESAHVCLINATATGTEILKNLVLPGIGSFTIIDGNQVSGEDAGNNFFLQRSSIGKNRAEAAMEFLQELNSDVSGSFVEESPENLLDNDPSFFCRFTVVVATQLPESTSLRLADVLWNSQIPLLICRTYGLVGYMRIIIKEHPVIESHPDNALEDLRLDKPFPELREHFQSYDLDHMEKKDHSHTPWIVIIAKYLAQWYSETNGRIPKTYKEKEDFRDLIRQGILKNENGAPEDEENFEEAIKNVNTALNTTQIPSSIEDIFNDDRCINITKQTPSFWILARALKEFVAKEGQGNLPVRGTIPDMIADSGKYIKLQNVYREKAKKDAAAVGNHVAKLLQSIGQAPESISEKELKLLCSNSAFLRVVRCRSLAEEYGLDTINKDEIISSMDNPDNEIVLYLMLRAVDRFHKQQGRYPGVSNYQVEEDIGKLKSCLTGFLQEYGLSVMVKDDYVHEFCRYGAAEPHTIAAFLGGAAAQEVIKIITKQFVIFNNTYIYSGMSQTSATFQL
PfGluPho inh: PfG6PD enzyme inhibitors, primary screen, biochemical, fluorescence intensity, uHTS; glucose-6-phosphate dehydrogenase-6-phosphogluconolactonase (Plasmodium falciparum 3D7); PfGluPho enzyme, NADPH resazurin-diaphorase fluorescence; inhibition, % at 20 µM; 0.78% of 350,000 active;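 active means inhibition reaching at least a set limit at 20 µM in the primary screen, cut at about 59% in these data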;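 further: 0% = DMSO wells with substrate and 100% = DMSO wells lacking glucose-6-phosphate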
proKLK7 act: proKLK7 zymogen activators, primary screen, biochemical, fluorescence intensity; Kallikrein-7 (Homo sapiens), P49862; purified proKLK7, EDANS-DABCYL substrate fluorescence; 100% is mature enzyme control, 0% vehicle; activation, % at 7 µM; 0.9% of 370,000 active; AID 652039, 2013;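 active means activation above the mean of all tested compounds plus 3 SD, computed per campaign excluding outliers beyond control limits, cut at about 13% in these data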
FAS TE block: FAS thioesterase domain inhibitors, primary screen, biochemical, fluorescence intensity, uHTS | 0.67% of 360,000 active | AID 602261, 2012 | recombinant FAS-TE, OMFH fluorogenic substrate, fluorescence endpoint | inhibition, % at 15 µM | Fatty acid synthase (Homo sapiens), P49327;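 active means compounds whose normalised, plate-corrected inhibition of enzyme fluorescence in the single-dose primary screen is 50% or more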;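 further: 0% = DMSO with enzyme and 100% = substrate without enzyme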
Neddyl inh conf: blockade of NEDD8 conjugation to cullin – biochemical, TR-FRET, single concentration, confirmation; shares compounds with Neddyl block; calls only at 25 µM; AID 652217, 2013; TR-FRET cullin neddylation biochemical assay; 13% of 1,800 active; in the data active means inhibition above about 40%;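 further: neddylation substrate is the cullin 1 ring ligase complex with SKP2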
The depositor's hits bear a star.

Screening COc1ccc(CN(C)CCCn2ccc(NC(=O)OCc3ccccc3)nc2=O)cc1OC returned Neddyl block inactive, PfGluPho inh 20, proKLK7 act 0 and FAS TE block 0.
CCOC(=O)c1cc(-c2ccccc2)sc1NC(=O)CCN1C(=O)c2ccccc2C1=O was read as Neddyl block inactive, PfGluPho inh 4, proKLK7 act 0 and FAS TE block 20.
For O=C(Nc1nccs1)c1ccccc1N=Cc1ccccc1 the results were Neddyl block inactive, PfGluPho inh 17, proKLK7 act 42* and FAS TE block 11.
Screening Cc1cc(N2CCOCC2)nc2ccc(NC(=S)NC(C)C)cc12 returned Neddyl block active, PfGluPho inh 1, proKLK7 act 3, FAS TE block -12 and Neddyl inh conf inactive.
For CC(CC(=O)Nc1ccc2c(c1)c(=O)n(C)n2-c1ccccc1F)c1ccccc1 (stereo unspecified) the results were proKLK7 act -4 and FAS TE block -1.
`O=C(COc1ccccc1)OCc1csc(Nc2ccccc2)n1` gave Neddyl block inactive, PfGluPho inh 7, proKLK7 act 1 and FAS TE block 8.
Screening CCc1nn(CC(=O)NCCC(C)C)c(=O)c2cc3c(OC)cccc3n12 returned Neddyl block active, PfGluPho inh -1, proKLK7 act 0, FAS TE block -6 and Neddyl inh conf inactive.
Screening Cn1c(=O)c2cc(NC(=O)CCc3cccnc3)ccc2n1Cc1cccc(C(F)(F)F)c1 returned proKLK7 act 5 and FAS TE block -3.
`Cn1c(C(=O)N2CCN(C(=O)c3ccco3)CC2)cc2c(=O)n3ccccc3nc21` gave PfGluPho inh -3, proKLK7 act 46* and FAS TE block -3.
Cc1cc(N2CCN(C)CC2)nc2ccc(NC(=O)CCC(=O)NCCC3=CCCCC3)cc12 was read as Neddyl block active, PfGluPho inh -3, proKLK7 act 1, FAS TE block 0 and Neddyl inh conf inactive.
Screening Cc1ccc(-c2c(NC(=O)c3ccccc3)nc3ncccn23)cc1 returned proKLK7 act 8.
CC1Cn2c(nnc2-c2cc3ccccc3cc2O)S1 (stereo unspecified) was read as Neddyl block active, PfGluPho inh -9, proKLK7 act -73, FAS TE block -2 and Neddyl inh conf inactive.
Cn1c(-c2cc3ccccc3oc2=O)nc2ccccc21 was read as Neddyl block inactive, PfGluPho inh -11, proKLK7 act -2 and FAS TE block -5.
`N#CCC[C@@H]1CC[C@]2(CCCN(Cc3ccc(Br)cc3)C2)O1` gave proKLK7 act -1.
`COc1ccccc1Nc1ncc(C(=O)N2CCN(Cc3ccc(OC)c(OC)c3OC)CC2)c2ccccc12` gave Neddyl block active, PfGluPho inh 1, proKLK7 act 1 and FAS TE block 14.
`Cc1ccc(NC(=O)c2cnn(-c3ccccc3)c2C)cc1` gave Neddyl block inactive, PfGluPho inh 30, proKLK7 act 0 and FAS TE block 2.
CC1=CC2(C(Cc3ccccc3)N(CC3CC3)C(=NC(=O)c3ccccc3)N2C(=O)OCc2ccccc2)n2c(=O)n(-c3ccccc3)c(=O)n2C1 (stereo unspecified) was read as proKLK7 act -1.
COCCn1cc(C(=O)N2CCCC(C)C2)c2c3ccccc3n(C)c2c1=O (stereo unspecified) was read as Neddyl block active, PfGluPho inh -12, proKLK7 act 1, FAS TE block -1 and Neddyl inh conf inactive.
C=CCNC(=S)/N=c1/ccccn1CCC was read as Neddyl block active, PfGluPho inh 11, proKLK7 act 2, FAS TE block -3 and Neddyl inh conf inactive.
For O=C(Nc1ccc2nc(-c3ccccc3)oc2c1)c1ccco1 the results were Neddyl block active, PfGluPho inh 5, proKLK7 act 1, FAS TE block 14 and Neddyl inh conf inactive.
Screening O=C(N/N=C/c1ccc(N2CCOCC2)cc1)C1CC1 returned Neddyl block active, PfGluPho inh 9, proKLK7 act 2, FAS TE block -9 and Neddyl inh conf inactive.
For COc1ccc([C@H]2OC(=O)C[C@@H]2C(=O)N2CCN(c3ccccc3F)CC2)cc1OC the results were proKLK7 act 0.
C/C(=N\NC(=O)Cc1cc(=O)[nH][nH]1)c1ccc([N+](=O)[O-])cc1 was read as proKLK7 act 0.
`O=C(CSc1nc2ccccc2n1Cc1ccccc1Cl)NN=C/C(Br)=C/c1ccccc1` gave proKLK7 act -1.
Screening O=C(OCC(=O)N1CCOCC1)c1ccc2ccccc2c1O returned Neddyl block inactive, PfGluPho inh 7, proKLK7 act 5 and FAS TE block -2.
For COc1ccc(C2CC(c3ccc(OC)cc3)n3nc(NC(=O)c4ccco4)nc3N2)cc1 (stereo unspecified) the results were Neddyl block active, PfGluPho inh 12, proKLK7 act -6, FAS TE block -3 and Neddyl inh conf inactive.
O=C(COc1ccc2c(-c3ccccc3)cc(=O)oc2c1)NC(Cc1c[nH]c2ccccc12)C(=O)O (stereo unspecified) was read as Neddyl block inactive, PfGluPho inh -7, proKLK7 act 1 and FAS TE block 9.
For COc1cc(OC)cc(C(=O)NCC(=O)OCC(=O)/C=C2/N(C)c3ccccc3C2(C)C)c1 the results were Neddyl block active, PfGluPho inh 12, proKLK7 act -1, FAS TE block 16 and Neddyl inh conf inactive.
COc1ccc2oc(C(=O)NC(C)(C)C)c(C)c2c1 was read as Neddyl block active, PfGluPho inh -11, proKLK7 act 1, FAS TE block -2 and Neddyl inh conf inactive.
`O=C(CSc1nnc(COc2ccccc2)n1-c1ccccc1)Nc1ccc(S(=O)(=O)Nc2nccs2)cc1` gave proKLK7 act 0.
`C=CCN1[C@H](C#N)[C@@H](c2ccccc2)[C@H]1CO` gave proKLK7 act 0.
`Cc1ccc(-c2cc(C(=O)NN=Cc3c4ccccc4cc4ccccc34)[nH]n2)cc1C` gave proKLK7 act -3.
`CN(c1cccnc1)c1ccc(NC(=O)Cc2cn(Cc3ccccc3)c3ccccc23)cc1Br` gave proKLK7 act 1.

Source: PubChem BioAssay (several laboratories)
